Max response and Potency data for 46 compounds are collected here from PubChem BioAssay AID651813 (National Center for Advancing Translational Sciences (NCATS), 2012).

Several values for one entry are separate records, joined by “and”; a condition that tells them apart may be missing. Equal values may be shown once. About 1,100 (52%) of roughly 2,100 compounds were called active. Another 27% or so got no clear call; they are omitted. The set was probably picked from earlier hits. This is one part of the list. Values without a mark were called inactive. Calls follow the shape of the dose curve; as a rule, active = well fitted inhibition curve with a large enough effect; inconclusive = small, poorly fitted or top-dose-only effect; inactive = no such curve, though single readings can be large or run the other way.
Potency is read from the fitted curve at half-maximal effect.

Sequence of DNA dC->dU-editing enzyme APOBEC-3G (Homo sapiens) (Q9HC16 whole entry, looked up): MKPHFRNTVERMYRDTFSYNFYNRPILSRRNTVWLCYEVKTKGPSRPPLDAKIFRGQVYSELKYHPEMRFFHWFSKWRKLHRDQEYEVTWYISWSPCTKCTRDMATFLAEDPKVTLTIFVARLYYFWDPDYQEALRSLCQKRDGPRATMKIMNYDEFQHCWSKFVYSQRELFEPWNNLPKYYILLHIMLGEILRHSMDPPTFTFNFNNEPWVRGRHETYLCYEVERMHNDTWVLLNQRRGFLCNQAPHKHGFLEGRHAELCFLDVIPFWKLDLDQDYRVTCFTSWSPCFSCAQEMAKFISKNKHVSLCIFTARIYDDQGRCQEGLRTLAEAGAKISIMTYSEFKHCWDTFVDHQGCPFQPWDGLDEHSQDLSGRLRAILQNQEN

The assay addresses DNA dC->dU-editing enzyme APOBEC-3G (Homo sapiens) (UniProt Q9HC16). Briefly: qHTS for inhibitors of Vif-A3G interactions: Cherry picks counterscreen.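 Also: hits raise yellow fluorescence by blocking Vif-driven A3G-eYFP degradation; nearly all actives have a fitted effect of over 70% in size.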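 As to Max response: max response given as percent of control signal.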 As to conditions: HeLa A3G-eYFP + Vif (tagged APOBEC3G with the HIV-1 protein that degrades it), eYFP fluorescence, 24 h. An excerpt:
The recent discovery and characterization of host restriction factors, which provide a potent defense to invading retroviruses, has provided new targets for antiviral drug development. APOBEC3G (A3G) and APOBEC3F (A3F) are potent cytidine deaminases that block HIV-1 replication; HIV-1 expresses the Vif protein, which counteracts A3G and A3F by binding to them and inducing their proteasomal degradation. The Vif-A3G and Vif-A3F interactions provide two potential targets for development of small molecules which can interfere with the ability of Vif to degrade A3G or A3F. […] To identify inhibitors that can interfere with Vif mediated degradation of A3G and A3F, we have developed Hela cell lines that stably express A3G or A3F tagged with eYFP at the C-terminal end (A3G-eYFP or A3F-eYFP, respectively) and Vif. In the absence of an inhibitor, Vif induces degradation of A3G-eYFP and A3F-eYFP, and the cells are not fluorescent. In the presence of an inhibitor, it is expected that Vif will be unable to degrade A3G-eYFP and/or A3F-eYFP, resulting in an increase in yellow fluorescence. In this counterscreen assay, Vif A3G was screened against the cherry picks ordered from the MLSMR. NIH Chemical Genomics Center [NCGC] NIH Molecular Libraries Probe Centers Network [MLPCN] MLPCN Grant: MH093245 Assay Submitter (PI): Vinay Pathak, National Cancer Institute
A3G-Vif cells were harvested from T225 flask and resuspended in phenol free OPTI-MEM medium with 5% FBS. Then 5 uL of 140,000 cells/mL resuspended cells was dispensed into each well of low base Aurora COC 1,536-well plates (black walled, clear bottom) using a Multidrop Combi dispenser. After overnight culture at 37 deg C with 5% CO2, a total of 23 nL of compounds at 5 selected concentrations from the NPC or positive control (2 mM stock of MG132) in DMSO was transferred to each well of the assay plate using a pintool (Kalypsys, San Diego, CA), and the plates were further incubated at 37 deg C with 5% CO2 for 24 hours. After that, the plates were measured on Acumen Explorer (TTP Lab Tech). The fluorescence was detected by 488 nm/Ex and […].
With `COc1cc(NC(=O)c2ccco2)c(C(=O)OCC(=O)c2c[nH]c3ccccc23)cc1OC`, the max response was -2.18%. On to `CC(C)CN(CC(C)C)c1ccc(/C=C/c2ccnc3ccccc23)cc1`, for which the Potency was 16.4 µM (active). For `C=CCOC(=O)C1=C(C)NC(C)=C(C(=O)OCC=C)C1c1cn(-c2ccccc2)nc1-c1ccco1`, the max response was -22.7%.

`CCCCCCCNc1ccc(/C=C/c2ccnc3ccccc23)cc1`: the Potency was 11.6 µM (active). In the case of `COc1ccc(OC)c(Nc2ncnc3c2cnn3-c2cccc(Cl)c2)c1`, the Potency was 7.31 µM (active). For `COc1ccc(C(=S)N2CCN(c3cccc(Cl)c3)CC2)c(OC)c1`, the Potency was 3.53 µM (active).

On to `CCOc1ccc2nc(N3C(=O)/C(=C/c4ccc(Cl)cc4)NC3=S)sc2c1`, for which the Potency is 18.4 µM (active). For the compound `COc1ccc(OC)c2sc(NC(=O)CCS(=O)(=O)c3ccccc3)nc12`, the max response was -5.13%. In the case of `CCOc1ccc(S(=O)(=O)NCc2ccccn2)cc1NC(=O)c1ccccc1`, the Potency was 3.96 µM (active). On the same count and under the same terms, the figure for `Cc1cc(C(=O)N/N=C/c2ccc(C)o2)c2ccccc2n1` is 4.98 µM (active); for `COc1cccc(C2=CC(c3cccs3)n3nnnc3N2)c1` (stereo unspecified) it is 2.8 µM (active).

Consider `Cn1cc(C2=C(c3ccc(Cl)cc3Cl)C(=O)NC2=O)c2ccccc21`, for which the Potency is 2.06 µM (active) and 8.2 µM (active). On the same count and under the same terms, in the case of `Cn1c(=O)c2cc(NC(=O)NCc3ccc(F)cc3)ccc2n1C/C=C/c1ccccc1` it was 5.59 µM (active). On the same count and under the same terms, in the case of `COc1ccc(-c2[nH]ncc2N=Nc2ccccc2)cc1` it was 8.86 µM (active).

With `Cc1cccc2cc3c(N)c(C(=O)N4CCCc5ccccc54)sc3nc12`, the Potency was 9.2 µM (active). Consider `Cc1ccc(C)c(Cn2c(=O)n(CCCC(=O)NCc3ccco3)c(=O)c3sccc32)c1`, for which the Potency is 14 µM (active).

With `COC(=O)c1ccc(Cl)cc1NC(=O)N1CC=C(c2c[nH]c3ccccc23)CC1`, the Potency was 23.1 µM (active). For `CCN(CC)c1ccc(/C=N/NC(=O)c2ccco2)c(O)c1`, the Potency was 7.9 µM (active). For `CCOCCCNC(=O)/C(C#N)=C/c1ccc([N+](=O)[O-])o1`, the Potency was 23.1 µM (active). As for `CCOC(=O)N1CCc2c(sc3c2C(=O)NC(c2ccc(N(C)C)cc2)N3)C1` (stereo unspecified), the Potency is 4.11 µM (active). `CC#Cc1cc2c(cc1O)CCC1C2CCC2(C)C(O)CCC12` (stereo unspecified): the Potency is 4.44 µM (active). Same read-out and setting: the figure for `Nc1c(C(=O)Nc2ccc(S(=O)(=O)N3CCCC3)cc2)sc2nc3cc4c(cc3cc12)CCC4` is 10.3 µM (active); for `Cc1ccc(NC(=O)c2ccc(NCc3ccco3)c([N+](=O)[O-])c2)cc1Cl` it is 14.6 µM (active); for `COc1cc(CCC(=O)Nc2nnc(C)s2)cc(OC)c1OC` it is 8.86 µM (active). With `Cc1cccc2cc3c(N)c(C(=O)Nc4ccc(N5CCOCC5)cc4)sc3nc12`, the Potency was 14 µM (active). In the case of `O=C(C(=O)N1CCN(c2ccccc2Cl)CC1)c1c[nH]c2ccccc12`, the max response is -13.1%.

As for `Cc1cc(C)c2cc3c(N)c(C(=O)Nc4c(C)[nH]c(=O)[nH]c4=O)sc3nc2c1`, the Potency is 11.6 µM (active).

Regarding `CSc1nc(Sc2ccccc2Cl)c2ccccc2n1`, the max response was -6.36%. Consider `Cc1cc(NC(=O)Nc2nnc(N(C)Cc3ccccc3)s2)ccc1Br`, for which the max response is 20.9%.

`CCOC(=O)CCc1ccc(NC(=O)/C=C/c2ccc([N+](=O)[O-])o2)cc1`: the Potency is 11.6 µM (active). For `Cc1ccc(-c2nc(-c3cc4cccc(OCc5cccc(F)c5)c4oc3=O)no2)cc1`, the Potency was 23.1 µM (active). On to `COC(=O)c1ccccc1NC(=O)C1CC(=O)N(c2ccc(OC)cc2)C1` (stereo unspecified), for which the max response is -25.1%. In the case of `O=C(NC(=S)Nc1ccc(-c2ccccc2)cc1)c1ccccc1`, the max response is 2.13%.

As for `O=C1c2ccccc2C(=O)c2cc(N3CCCCC3)ccc21`, the Potency was 6.27 µM (active).

In the case of `Cc1ccc(C2=NN(S(=O)(=O)c3ccccc3)C(c3ccccc3O)C2)cc1` (stereo unspecified), the Potency was 13 µM (active). Turning to `CN1/C(=C\C=C2/SC(=S)N(CC(=O)O)C2=O)C(C)(C)c2ccccc21`, the max response is 52.2%. Take `COc1cc2c(cc1OC)CN(C(=O)c1ccc3nc[nH]c3c1)CC2`: the Potency is 14 µM (active). Regarding `Cc1cc(/C=C2\NC(=S)N(C)C2=O)ccc1N1CCCC1`, the Potency was 5.59 µM (active). With `Cc1ccc(C)c(NC(=O)Cn2cc(S(=O)(=O)Cc3cccc(Cl)c3)c3ccccc32)c1`, the Potency was 18.4 µM (active). With `Cc1ccc2c(Cl)c(C)c(N3CCCC3)nc2n1`, the max response is -28.8%.

For `COCCCNC(=S)N/N=C/c1ccc(OC)cc1`, the max response is -8.47%. As to `Oc1sc(C=Nc2ccc(F)cc2)c2ccccc12`, the Potency was 8.2 µM (active). Regarding `CN(C)c1ccc(/C=C2\SC(N3CCCCC3)=NC2=O)cc1`, the Potency is 20.6 µM (active). Regarding `O=C(O)c1ccc(-c2ccc(/C=N/Nc3ccc([N+](=O)[O-])cc3)o2)cc1`, the Potency is 15.8 µM (active). In the case of `COC(=O)c1sccc1S(=O)(=O)N(CC(=O)Nc1cc(F)ccc1F)c1ccc(C)c(C)c1`, the max response was -2.7%. In the case of `COc1ccc(-c2cnc3c(NC=O)cc(-c4ccoc4)cn23)cc1OC`, the Potency is 11.2 µM (active).
